Rows were chosen to be rich in hits. Some 19% of all compounds tested hit in one or more screens of this group.
HT1080 IDH1KD tx: kills HT-1080 cells with IDH1 knockdown | HT-1080 IDH1 knockdown viability, ATP luminescence, 48 h | AID 686971 | 2% of 360,000 active | Potency, µM (series often up to 46.1 µM), for inactives: at the top dose activity, negative = toxicity, hits mostly cytotoxic;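 further: 0% = DMSO wells and -100% = cell-free medium wells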
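CellTiter-Glo luminescence after 48 h compound exposure at 37 degrees C of IDH1-knockdown HT-1080 cells in 5% FBS RPMI. %Activity scaled between DMSO wells and cell-free media wells, with curves fitted and assigned curve classes.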
KB-3-1 tox: KB-3-1 parental cell cytotoxicity | KB-3-1 viability, CellTiter-Glo ATP luminescence, 72 h | Potency, µM (series often up to 46.1 µM), usual class: cytotoxic | 1.4% of 400,000 active; further: nearly all actives have a fitted effect of over 60% in size
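72 h, 37 °C compound treatment of KB-3-1 parental cells; CellTiter-Glo added, 10 min, luminescence read. Data corrected against DMSO-only plates and normalized before curve fitting.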
DT40 TDP1 no CPT: qHTS for Inhibitors of human tyrosyl-DNA phosphodiesterase 1 (TDP1): qHTS in cells in absence of CPT; DT40 Tdp1-/- hTDP1 cells, no CPT, ATP luminescence, 48 h; 15% of 420,000 active; Potency, µM (top dose mostly 46.2 µM), without a hit: at the highest dose activity change, negative = growth inhibition, hits mostly inhibitors; further: nearly all actives have a fitted effect of over 55% in size
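Cells were dispensed at 400 per well, compounds added by pin tool, plates incubated ≥48 hr at 37 °C, then CellTiter-Glo added for 30 min at room temperature before luminescence reading. Line: DT40 Tdp1-/- complemented with hTDP1; camptothecin omitted.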
HT1080NT lethal: kills 2HG-producing HT-1080-NT fibrosarcoma cells; HT-1080-NT fibrosarcoma viability, CellTiter-Glo ATP luminescence, 48 h; Potency, µM (series often up to 46.1 µM), for the others: at the highest dose activity, negative = less viability, actives largely listed as cytotoxic; 1.6% of 360,000 active;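 further: NT is the 2HG producing partner of a matched IDH1 knockdown line; 0% = DMSO-treated cells and -100% = media-only wells without cells; nearly all actives have a fitted effect of over 55% in size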
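Viability by CellTiter-Glo luminescence after 48 h compound exposure at 37C of HT-1080-NT cells (750/well, RPMI, 5% FBS). % activity scaled between DMSO wells and medium-only wells, then curve-fitted and categorized by curve class.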
KB-V1 cytotox: kills drug-selected multidrug resistant KB-V1 cells; KB-V1 MDR cells viability, CellTiter-Glo, 72 h; Potency, µM (titrated, usually from 46.1 µM), hits mostly cytotoxic; 3.4% of 400,000 active; AID 1347076; further: nearly all actives have a fitted effect of over 60% in size
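qHTS viability screen in drug-selected KB-V1 MDR cells: 72 h compound treatment at 37 degrees C, ATP luminescence end point.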
DT40 TDP1 CPT: growth inhibition of DT40 Tdp1-/-;hTDP1 cells with camptothecin (screen for TDP1 inhibitors). 12% of 420,000 active. chicken DT40 Tdp1-/-;hTDP1 cells + 20 nM CPT, ATP luminescence, 48 h. Potency, µM (highest dose often 46.2 µM), without a hit: at the top dose activity change, negative = growth inhibition, usual class: inhibitors. AID 686979; further: nearly all actives have a fitted effect of over 55% in size
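Chicken DT40 Tdp1-/- cells stably complemented with human TDP1 were seeded at 400 cells/well in medium containing 20 nM camptothecin, exposed to pin-transferred compounds, and grown at 37 °C for at least 48 hr. Viability was read as ATP luminescence.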
* hit, by the source's call; i = inactive; u = inconclusive; x = no result given. The call rests on the fitted dose curve; in most records, active means well fitted curve in the direction sought with a large enough effect; inconclusive means small, poorly fitted or top-dose-only effect, or another doubt; inactive means no such curve, though single readings can be large; an effect the other way counts as inactive or inconclusive. Unless noted, on the % scale 0 is the no-effect control and ±100 the full control effect; potency means the concentration at half of the fitted maximal effect.

SMILES | HT1080 IDH1KD tx | KB-3-1 tox | DT40 TDP1 no CPT | HT1080NT lethal | KB-V1 cytotox | DT40 TDP1 CPT
Cc1ccc2nc(=O)c(NNc3ccccc3)cnc2c1 | -6.4% | i | 10.3µM* | 7.8% | i | u
Cc1ccc(CNC(=O)C2CCN(S(=O)(=O)c3ccc4c(c3)CCCN4C(=O)C3CCC3)CC2)cc1 | x | u | 7.31µM* | x | u | 20.6µM*
O=C(CNS(=O)(=O)c1ccccc1)Nc1ccc(C(F)(F)F)cc1 | -9.1% | i | 16.4µM* | -3.3% | i | 16.4µM*
CCOc1ccc(NCc2cc3cc(OC)ccc3[nH]c2=O)cc1 | -2.3% | i | 20.6µM* | -0.7% | i | 5.8µM*
CCc1ccc(C2CC(=O)Nc3c2c(=O)n(C)c2ncnn32)cc1 (configuration not stated) | x | i | x | x | u | x
COc1ccc(Cl)cc1Nc1nc(N)c2ccccc2n1 | u | i | u | u | i | u
CC(C)(C)c1ccc(CC(=O)N2CCC2(C)C(=O)NCc2ccc3c(c2)OCO3)cc1 (configuration not stated) | u | i | u | u | i | u
COc1ccccc1-c1ccc(Nc2cccc(C(C)=O)c2)nn1 | -25.4% | i | -18.6% | -2.3% | 13µM* | u
O=C(c1ccc(F)cc1)C1CCN(C(=O)c2ccccc2)CC1 | 2.4% | i | u | 2.7% | i | -1.4%
CCOc1ccccc1NC(=O)CN1C(=O)COc2ccc(S(=O)(=O)Nc3ccccc3)cc21 | x | i | 18.4µM* | x | i | 16.4µM*
O=C(C[C@H]1C[C@H](C(=O)N2CCCCC2)[C@@]2(CCc3ccccc3)c3[nH]c4ccc(Cl)cc4c3CCN2C1=O)NCCc1ccccn1 | -0.6% | i | 18.4µM* | 10.1% | u | u
Cc1cc(=O)oc2c(C)c(OCC(=O)N3CCN(c4ccc(F)cc4)CC3)ccc12 | -11.9% | i | 23.1µM* | -26.4% | u | 23.1µM*
COCCCNC(=O)C[C@H]1C[C@H](C(=O)N2CCCCC2)[C@@]2(C)c3[nH]c4cc(-c5ccco5)ccc4c3CCN2C1=O | -3.2% | i | u | -3.0% | i | 16.4µM*
CC1Cc2cc(S(=O)(=O)NCc3ccc(F)cc3)ccc2N1C(=O)C1CCC1 (configuration not stated) | x | x | 2.91µM* | x | x | u
COc1cc2c(cc1OC)C(COc1cccc(C(F)(F)F)c1)NCC2 (configuration not stated) | -22.4% | i | u | 3.3% | i | 20.6µM*
CCc1ccccc1NC(=O)N[C@H](C(=O)O)C(C)CC (some centres not stated) | 5.7% | i | 14.6µM* | 1.4% | i | u
CCOC(=O)c1ccc(NC(=O)CC2Nc3cc(C)c(C)cc3NC2=O)cc1 (configuration not stated) | x | i | u | x | i | u
CCc1c(C)nc2ncnn2c1N1CCCC(C(=O)Nc2cc(F)ccc2C)C1 (configuration not stated) | -15.6% | i | 20.6µM* | -10.0% | i | 16.4µM*
COCCN1CSC(=S)N(Cc2ccco2)C1 | 4.7% | i | 4.61µM* | 17.0% | i | 20.6µM*
Cc1cccc(NC(=O)CCCN2C(=O)C(c3ccccc3)Oc3cccnc32)c1C (configuration not stated) | -3.1% | i | u | 3.4% | i | u
CC(c1ccccc1)n1ccnc1CO (configuration not stated) | -1.2% | i | -6.3% | 1.0% | i | 2.3%
Cc1ccc(CNC(=O)c2cnc3c(-c4ccc(F)cc4)c(C)nn3c2C)o1 | x | u | -44.5% | x | i | -6.7%
